From PubChem
LMP1 NFkB inh: inhibitors of Epstein-Barr LMP1-induced NF-kappaB reporter | LMP1-induced NF-kappaB luciferase reporter cells, luminescence | inhibition, % at 12.5 µM | 350,000 compounds, 0.69% hits; in the data active = inhibition above about 41%
PAX8 reporter: lowers PAX8-driven luciferase in RMG-I cells; RMG-I TPO-luciferase reporter, SteadyGlo, 24 h; inhibition, % at 12.6 µM; 360,000 compounds, 1.2% hits;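 active = mean replicate inhibition at least 60% with every replicate also reaching 60%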;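 note: luciferase light reporting Pax8 driven TPO promoter activity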
aSyn UTR inh: MLPCN primary screen, SNCA 5' untranslated region | alpha-synuclein 5'UTR reporter, inhibitor activity | inhibition, % (tested at 7.5 µM) | 300,000 compounds, 0.82% hits; in the data active = inhibition above about 60%;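 note: H4 neuroglioblastoma cells stably carrying SNCA 5'UTR luciferase fusion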
Shn3 inh set2: reduces Shn3 3'UTR luciferase signal in osteoblasts. 360,000 compounds, 0.52% hits. inhibition, % at 12.5 µM. Clone20 osteoblast Shn3 3'UTR firefly luciferase, 24 h;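 active = mean inhibition of at least 75% with every replicate also reaching 75%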
MITF TRPM1 inh: inhibitors of MITF-driven TRPM1 promoter in melanoma cells; SK-MEL-5 TRPM1 promoter luciferase, 24 h; inhibition, % at 12.5 µM; 330,000 compounds, 0.83% hits; AID 488899;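 active = mean inhibition across replicates of 60% or more, whatever share of single replicates reaches that level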
Of the large screens only hits and unclear results are named; the others gave an inactive call; ! = not confirmed by another sample. This is a sample that favours compounds with a hit; in the whole collection about 2.1% have one here.

O=C1c2ccccc2C(=O)C1c1ccnc2ccccc12	aSyn UTR inh 88.8 (no result: PAX8 reporter)
NC(=S)NN=Cc1nccc2c(C(F)(F)C(F)(F)C(F)(F)F)cccc12	LMP1 NFkB inh 82, PAX8 reporter 75 (no result: aSyn UTR inh, MITF TRPM1 inh)
CNC(=O)C(=O)NCCN1CCN(C(=O)c2ccc([N+](=O)[O-])cc2)CC1	none
NC(=O)OCC(COC(N)=O)c1ccccc1	LMP1 NFkB inh 68.5!
COc1ccc(Nc2oc(COc3cccc(C)c3)nc2C#N)cc1	none
COc1ccccc1-c1ccc(=O)n(CC(=O)NCc2ccc3c(c2)OCO3)n1	none (no result: PAX8 reporter)
Cc1c(CCOC(=O)CC23CC4CC(CC(C)(C4)C2)C3)sc[n+]1CC(=O)c1ccccc1	MITF TRPM1 inh 84
CCCN(C)C[C@@H]1Oc2cc(C#CCC3CCCC3)ccc2S(=O)(=O)N([C@H](C)CO)C[C@H]1C	PAX8 reporter 71 (no result: LMP1 NFkB inh, aSyn UTR inh, Shn3 inh set2, MITF TRPM1 inh)
COc1cccc(N=Nc2ccc(O)c3ncccc23)c1	LMP1 NFkB inh 69
CC(C)C[C@@H](CN1CCCC1CN1C(=S)NC[C@@H]1Cc1ccc(O)cc1)N1C[C@H](Cc2ccccc2)N(CC2CCCCCC2)C1=S (some centres not stated)	none (no result: aSyn UTR inh)
O=C(Nc1cc(C(F)(F)F)cc(C(F)(F)F)c1)Nc1cnn(-c2ccc([N+](=O)[O-])cc2)c1C(F)(F)F	LMP1 NFkB inh 57.1, MITF TRPM1 inh 69.8
COc1ccc2c(c1)[nH]c1c(=O)n(/N=C/c3ccc(OC)c(CN4CCCC4)c3)cnc12	none
CCN(CC)c1ccc(/C=N/n2c(-c3ccccc3Br)n[nH]c2=S)cc1	aSyn UTR inh 78
O=C(C[C@@H]1C[C@H]2c3cc(NC(=O)C4CCOCC4)ccc3O[C@H]2[C@H](CO)O1)NCc1ccc(Oc2ccccc2)cc1	PAX8 reporter 90 (no result: LMP1 NFkB inh, aSyn UTR inh, Shn3 inh set2, MITF TRPM1 inh)
COc1ccc(NS(=O)(=O)c2cc3c(cc2C)N(C)CCO3)c(OC)c1	none (no result: MITF TRPM1 inh)
Cc1ccccc1NC(=S)N=Nc1c(O)n(C)c2ccc(S(=O)(=O)N3CCOCC3)cc12	aSyn UTR inh 77.9
C=CC(=O)N1C/C(=C/c2ccc(F)cc2)C(=O)/C(=C\c2ccc(F)cc2)C1	LMP1 NFkB inh 89, PAX8 reporter 100, Shn3 inh set2 91, MITF TRPM1 inh 96 (no result: aSyn UTR inh)
CC(C)COC(=O)Nc1nnc(Cc2ccccc2)s1	none
COc1ccc(C(=O)Nc2ccc(C)cn2)c(OC)c1	LMP1 NFkB inh 75, aSyn UTR inh 115, MITF TRPM1 inh 75 (no result: PAX8 reporter)
CC(C)(C)c1ccc(-n2ncc3c2CCCC3NC(=O)CN2CCCC2=O)cc1 (configuration not stated)	none
CN(C)CCCN(C(=O)c1ccc(S(=O)(=O)N2CCc3ccccc3C2)cc1)c1nc2c(F)cc(F)cc2s1	none (no result: PAX8 reporter)
O=C(c1ccccn1)N1C[C@H]2[C@@H](c3ccccc31)[C@@H](CO)N2C(=O)CC1CC1	none (no result: LMP1 NFkB inh, aSyn UTR inh, Shn3 inh set2, MITF TRPM1 inh)
Cc1cccc(NC2=C(NCCO)C(=O)c3ccccc3C2=O)c1	none
CN1CCn2cnc(C(=O)NCc3ccccc3)c2C1=O	none (no result: aSyn UTR inh, MITF TRPM1 inh)
CCNC(=O)[C@H]1[C@H](CO)[C@H]2Cn3c(ccc(C4=CCCCC4)c3=O)[C@@H]1N2C(=O)Cc1ccccn1	none (no result: LMP1 NFkB inh, aSyn UTR inh, Shn3 inh set2, MITF TRPM1 inh)
COCC(=O)N(C)C[C@@H]1Oc2cc(C#CCC3CCCC3)ccc2S(=O)(=O)N([C@H](C)CO)C[C@@H]1C	none (no result: LMP1 NFkB inh, aSyn UTR inh, Shn3 inh set2, MITF TRPM1 inh)
O=C(O)CCN1C(=O)C2C3c4ccccc4C(c4ccccc43)C2C1=O (configuration not stated)	LMP1 NFkB inh 50.2
N#Cc1c(NC(=O)CSc2nc(N)cc(=O)[nH]2)sc2c1CCCCCC2	none (no result: PAX8 reporter)
CC1CCN(c2ccc(-c3cccc(NC(=O)C(F)(F)F)c3)nn2)CC1	LMP1 NFkB inh 80, PAX8 reporter 94, aSyn UTR inh 103
O=C1C=C(C2CCCCC2)C(=O)c2ccccc21	none (no result: aSyn UTR inh)
CCN(c1ccccc1)S(=O)(=O)c1cc2c(cc1C)N(C)CCO2	none
O=C(C[C@H]1C=C[C@@H](NC(=O)c2ccccn2)[C@H](CO)O1)NCc1cc(F)cc(F)c1	none (no result: LMP1 NFkB inh, aSyn UTR inh, Shn3 inh set2, MITF TRPM1 inh)
N#C[C@H]1[C@H](c2ccc(C#CC3CCCCC3)cc2)[C@@H](CO)N1S(=O)(=O)c1ccccc1	PAX8 reporter 68 (no result: LMP1 NFkB inh, aSyn UTR inh, Shn3 inh set2, MITF TRPM1 inh)
Cc1ccc(NC(=O)COC(=O)Cc2cccs2)c(Br)c1	none
CCOC(=O)c1c(NC(=O)CN2C(=O)CN(C)C2=O)sc(C)c1C	none
O=C(CCc1nc(-c2ccccc2)no1)NCC1CCCO1 (configuration not stated)	LMP1 NFkB inh 74.2 (no result: PAX8 reporter)
Cn1c(=O)c2c(ncn2CC(=O)Nc2cccc(S(=O)(=O)Nc3ccccc3F)c2)n(C)c1=O	none
